In PubChem BioAssay (NCATS) one finds Potency and outcome data, which are given here for 12 compounds.

Records with an inconclusive call do not appear. Activity calls are given as the source filed them. Calls follow the shape of the dose curve; as a rule, active = well fitted curve in the direction sought with a large enough effect; inconclusive = small, poorly fitted or top-dose-only effect, or another doubt; inactive = no such curve, though single readings can be large; an effect the other way counts as inactive or inconclusive.

Assay [1] has as its system Zika virus NS2B-NS3 protease. The assay can be described thus: Primary screen GU AMC qHTS for Zika virus inhibitors (AID 1347154). Also: nearly all actives have a fitted effect of over 70% in size. Also: potency is read from the fitted curve at half-maximal effect. An outline of the steps:
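Unlinked Zika NS2B hydrophilic domain–NS3 protease complex at 25 nM in 10 mM Tris-HCl pH 8.0, 0.01% Tween 20, with an AMC peptide substrate. Fluorescence change (340/450 nm) over 15 min at room temperature, normalized to controls, fitted to 4-parameter Hill.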
Background: In qHTS, concentration-response curves come from the screen itself.

The subject of assay [2] is Zika virus NS2B-NS3 protease (unlinked complex). Nature of the assay: Primary screen GU Rhodamine qHTS for Zika virus inhibitors: Unlinked NS2B-NS3 protease assay (AID 1347159). Also: nearly all actives have a fitted effect of over 60% in size. In outline: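 Compounds, tested up to 114 microM, were incubated for 15 minutes with 25 nM unlinked NS2B-NS3 protease at pH 8.0. Cleavage of 1.5 microM Rhodamine110 substrate was then followed by fluorescence for 15 minutes.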

The subject of assay [3] is Zika virus NS2B-NS3 protease (linked construct). Nature of the assay: Primary screen NINDS Rhodamine qHTS for Zika virus inhibitors (AID 1347160). Also: nearly all actives have a fitted effect of over 55% in size. In outline:
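Percent inhibition, normalized to uninhibited and enzyme-free controls, is fitted to a 4-parameter Hill equation. Fluorescence change comes from a 15-min cleavage of 1.5 microM bis-peptide Rhodamine110 substrate by 25 nM linked NS2B-NS3 at room temperature.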

Assay [4] is described as follows: qHTS to identify inhibitors of the type 1 interferon - major histocompatibility complex class I in skeletal muscle: primary screen against the NCATS Pharmaceutical Collection (AID 1347407).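 Also: luminescence of HiBiT knocked into endogenous HLA-B as interferon-induced MHC class I level.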 Also: potency is read from the fitted curve at half-maximal effect. An outline of the steps:
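Compounds […] were added to CRISPR-engineered HLA-B-HiBiT C25cl48 human myoblasts with 4.0 ng/ml IFN-beta. After 24 hrs at 37 C, cells were lysed and HiBiT luminescence measured.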

In assay [5] the target is Protein phosphatase 1D (Homo sapiens) (UniProt O15297). Nature of the assay: RapidFire Mass Spectrometry qHTS Assay for Modulators of WT P53-Induced Phosphatase 1 (WIP1) (AID 1347424).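 Also: amount of dephosphorylated VEPPL-S-QETFS peptide product formed by WIP1; series mostly up to about 63 µM.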 An outline of the steps:
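10 nM WIP1 preincubated with compounds 1 hr at room temperature in pH 7.5 Tris buffer with 30 mM MgCl2, 1 mM TCEP; 2 uM VEPPL-pS-QETFS phosphopeptide for 5 min, formic acid quench; dephosphorylated product quantified by RapidFire MS against labelled standard.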

For assay [6] the target is unchanged. Nature of the assay: Rhodamine-PBP qHTS Assay for Modulators of WT P53-Induced Phosphatase 1 (WIP1) (AID 1347425). An outline of the steps: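 Steps: enzyme with Rh-PBP sensor and compounds, room-temperature incubation of 1 hr, baseline read, addition of VEPPL-pS-QETFS (10 uM final), kinetic fluorescence reads at 525/598 nm. Activity equals final minus baseline signal.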

Assay [7] deals with Lysine-specific demethylase 5B (Homo sapiens) (UniProt Q9UGL1). Nature of the assay: Optimization screen for KDM5B Histone Demethylases FDH coupled qHTS against the LOPAC library (AID 1347166). In outline: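 KDM5BDeltaAP (200nM final) preincubated 10 min with compound, then 12.5uM H3K4Me3, 25uM a-ketoglutarate, ascorbate, Fe(II), NAD+ and FDH added; 50mM HEPES pH 7.5, 0.01% Tween-20. NADH fluorescence (340/450 nm) change over 30 min, room temperature.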
Chain of Lysine-specific demethylase 5B (Homo sapiens) (Q9UGL1 whole entry, looked up): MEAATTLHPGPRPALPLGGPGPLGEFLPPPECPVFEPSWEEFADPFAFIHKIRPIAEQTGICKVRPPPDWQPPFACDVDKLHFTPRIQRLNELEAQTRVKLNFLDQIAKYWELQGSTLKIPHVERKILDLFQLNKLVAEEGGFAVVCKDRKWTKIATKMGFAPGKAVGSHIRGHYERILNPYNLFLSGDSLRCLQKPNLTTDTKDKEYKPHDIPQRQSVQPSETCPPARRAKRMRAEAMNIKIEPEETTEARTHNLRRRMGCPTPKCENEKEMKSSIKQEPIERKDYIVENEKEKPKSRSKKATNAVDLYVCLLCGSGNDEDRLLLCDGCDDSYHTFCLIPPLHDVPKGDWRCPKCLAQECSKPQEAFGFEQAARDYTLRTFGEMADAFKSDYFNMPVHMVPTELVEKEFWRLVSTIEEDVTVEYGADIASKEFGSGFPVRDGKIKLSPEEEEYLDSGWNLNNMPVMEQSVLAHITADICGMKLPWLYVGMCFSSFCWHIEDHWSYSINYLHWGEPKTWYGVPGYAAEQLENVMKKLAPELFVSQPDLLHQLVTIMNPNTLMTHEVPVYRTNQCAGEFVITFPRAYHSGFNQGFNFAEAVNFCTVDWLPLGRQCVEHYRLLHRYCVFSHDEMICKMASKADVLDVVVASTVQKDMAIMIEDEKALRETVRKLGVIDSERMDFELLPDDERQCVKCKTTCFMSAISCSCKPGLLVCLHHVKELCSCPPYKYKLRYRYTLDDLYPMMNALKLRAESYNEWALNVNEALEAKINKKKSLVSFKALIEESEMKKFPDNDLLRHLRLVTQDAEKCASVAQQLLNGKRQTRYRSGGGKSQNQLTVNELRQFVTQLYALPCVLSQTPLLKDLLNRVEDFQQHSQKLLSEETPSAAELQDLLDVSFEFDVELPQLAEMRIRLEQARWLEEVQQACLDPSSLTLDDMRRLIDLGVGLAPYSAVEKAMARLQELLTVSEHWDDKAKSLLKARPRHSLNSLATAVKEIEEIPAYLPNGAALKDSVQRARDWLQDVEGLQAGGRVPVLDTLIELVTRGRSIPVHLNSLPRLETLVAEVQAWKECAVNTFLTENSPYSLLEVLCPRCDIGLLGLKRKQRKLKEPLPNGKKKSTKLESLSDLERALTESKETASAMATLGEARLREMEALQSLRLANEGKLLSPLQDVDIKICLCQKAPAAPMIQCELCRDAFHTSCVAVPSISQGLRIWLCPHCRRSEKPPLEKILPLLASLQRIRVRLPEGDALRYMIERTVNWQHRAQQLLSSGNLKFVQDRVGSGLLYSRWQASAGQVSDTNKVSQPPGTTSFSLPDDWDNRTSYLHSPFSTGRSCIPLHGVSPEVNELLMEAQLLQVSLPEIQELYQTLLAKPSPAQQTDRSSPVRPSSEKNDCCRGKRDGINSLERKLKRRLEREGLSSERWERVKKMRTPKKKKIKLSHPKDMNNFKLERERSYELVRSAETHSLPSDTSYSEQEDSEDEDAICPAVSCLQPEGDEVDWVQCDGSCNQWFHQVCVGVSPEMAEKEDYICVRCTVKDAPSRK

Assay [8] is described as follows: qHTS to identify inhibitors of the type 1 interferon - major histocompatibility complex class I in skeletal muscle: primary screen against the NCATS LOPAC collection (AID 1347405).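 Also: lytic HiBiT luminescence reporting HLA-B protein level.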 Also: potency is read from the fitted curve at half-maximal effect. In outline: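 Cells: C25cl48 human myoblasts, HiBiT-tagged HLA-B*08:01, stimulated with IFN-beta 4.0 ng/ml. Compounds are titrated 1:4.3 over 7 points from 46 uM final and incubated 24 hrs; endogenous MHC class I is quantified by HiBiT lytic luminescence.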

A short description of assay [9]: qHTS for inhibitors of adenylyl cyclases using a fission yeast platform: a pilot screen against the NCATS LOPAC library (AID 1347410). In outline: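 GFP from fbp1-GFP reporter, read by Acumen laser cytometry, indicates AC inhibition in fission yeast expressing AC9, GNAS and PDE4D2. Cells grown 18 h in the dark at 30C with compounds, final up to 57 uM.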
Assay [10] in a line: qHTS to identify inhibitors of the type 1 interferon - major histocompatibility complex class I in skeletal muscle: primary screen against the NCATS Mechanism Interrogation Plate v5.0 (MIPE) Libary (AID 1347411). Also: nearly all actives have a fitted effect of over 65% in size. Also: potency is read from the fitted curve at half-maximal effect. In outline:
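Cells were genome-edited human myoblasts carrying a HiBit tag on endogenous HLA-B. They were treated with IFN-beta (4.0 ng/ml) and titrated compounds (top 46 uM) for 24 hrs before lytic HiBiT detection.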

The nature of assay [11]: Validation qHTS assay for inhibitors of Activation Induced Cytidine Deaminase (AID): UDG Counterscreen signal (AID 1347427). In outline: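 Counterscreen read of UDG activity (2 U/mL, 4/3x) in the FRET deamination format with AID (1 uM, 4/3x), DJC20/DJC23 substrates (250 nM, 4x), 4 h at room temperature. NaOH stop, fluorescence at 560 ex/665 em.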

Chain of Protein phosphatase 1D (Homo sapiens) (O15297 whole entry, looked up): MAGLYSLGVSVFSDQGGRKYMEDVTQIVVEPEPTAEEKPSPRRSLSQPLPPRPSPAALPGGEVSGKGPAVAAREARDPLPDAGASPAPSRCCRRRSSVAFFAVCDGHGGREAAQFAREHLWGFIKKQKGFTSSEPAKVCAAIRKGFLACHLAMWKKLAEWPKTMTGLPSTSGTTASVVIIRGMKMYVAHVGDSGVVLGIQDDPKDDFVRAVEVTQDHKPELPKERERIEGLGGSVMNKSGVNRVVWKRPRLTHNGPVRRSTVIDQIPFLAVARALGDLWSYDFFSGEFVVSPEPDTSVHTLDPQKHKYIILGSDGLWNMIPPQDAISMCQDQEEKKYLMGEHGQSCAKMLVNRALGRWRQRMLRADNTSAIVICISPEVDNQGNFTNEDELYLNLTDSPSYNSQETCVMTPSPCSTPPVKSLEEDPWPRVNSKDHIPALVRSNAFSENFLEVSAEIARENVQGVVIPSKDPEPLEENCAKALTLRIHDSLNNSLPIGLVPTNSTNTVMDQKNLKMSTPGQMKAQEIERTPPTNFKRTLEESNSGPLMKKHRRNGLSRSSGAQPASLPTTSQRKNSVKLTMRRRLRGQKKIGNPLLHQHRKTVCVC

Take `O=c1[nH]cnc2c1ncn2[C@@H]1O[C@H](CO)[C@@H](O)[C@H]1O`: the Potency entry in assay [1], in [2], in [3] and in assay [4] was “inactive” each time. The result in assay [5] and in assay [6] was inactive.
For the compound `O=C(CCCN1CCN(c2ccccn2)CC1)c1ccc(F)cc1`, the Potency entry in assay [1], in assay [2], in assay [3] and in assay [4] was “inactive” each time. Moreover, the call in [5] and in [6] was inactive.
On to `CC[C@H]1CN2CCc3cc(OC)c(OC)cc3[C@@H]2C[C@@H]1C[C@H]1NCCc2cc(OC)c(OC)cc21`, for which the Potency result in assay [1] and in [11] was “inactive” throughout. In addition, the compound was classed as inactive in assay [7], in assay [9], in [5] and in assay [6]. Moreover, the Potency in [8] was 282 nM (active); in assay [4], 264 nM (active); in [10], 658 nM (active).
Take `CC/C=C(\C(=O)N[C@@H]1C(=O)N2C(C(=O)OCOC(=O)C(C)(C)C)=C(COC(N)=O)CS[C@H]12)c1csc(N)n1`: the Potency entry in assay [1], in [2] and in [3] was “inactive” throughout. Besides, the result in assay [5] and in assay [6] was inactive.
As for `[Cl][In]([Cl])[Cl]`, in [1], the Potency is 11200 nM (active).
As for `CCN(CC)CCNC(=O)c1cc(Cl)c(N)cc1OC`, the Potency result in [1], in assay [2], in [3], in assay [8], in [4] and in assay [11] was “inactive” throughout. Moreover, the result in assay [7], in assay [9], in [5] and in assay [6] was inactive.
Consider `Cn1c(=O)c2c(ncn2CC2OCCO2)n(C)c1=O`, for which the Potency result in assay [1], in assay [2], in assay [3], in assay [4] and in [10] was “inactive” in each case. In addition, the result in assay [5] and in assay [6] was inactive.
Turning to `CC(C)(C(=O)O)c1ccc(C(O)CCCN2CCC(C(O)(c3ccccc3)c3ccccc3)CC2)cc1` (stereo not drawn), the Potency entry in assay [1], in assay [2], in assay [3], in assay [8] and in [4] was “inactive” each time. The outcome in assay [7], in assay [9], in assay [5] and in assay [6] was inactive.
Regarding `COc1ccc2cc1Oc1ccc(cc1)C[C@H]1c3c(cc4c(c3Oc3cc5c(cc3OC)CCN(C)[C@@H]5C2)OCO4)CCN1C`, the Potency result in [1], in assay [2] and in [3] was “inactive” each time. Besides, the outcome in [5] and in [6] was inactive.
For `CS(=O)(=O)c1ccc([C@@H](O)[C@@H](CF)NC(=O)C(Cl)Cl)cc1`, the Potency result in [1], in assay [2] and in [3] was “inactive” each time. Further, the result in [5] and in assay [6] was inactive.
For `CN1CCC[C@@H]1Cc1c[nH]c2ccc(CCS(=O)(=O)c3ccccc3)cc12`, the Potency entry in assay [1], in assay [2], in [3] and in [8] was “inactive” throughout. Further, the result in [9], in [5] and in [6] was inactive.
`CCCCc1ncc(/C=C(\Cc2cccs2)C(=O)O)n1Cc1ccc(C(=O)O)cc1`: the Potency entry in assay [1], in assay [2], in assay [3], in assay [8] and in assay [4] was “inactive” throughout. The result in assay [9], in [5] and in [6] was inactive.
